# AmpC inh no detg: qHTS Inhibitors of AmpC Beta-Lactamase (assay without detergent) | P00811 | AmpC nitrocefin hydrolysis, absorbance 480 nm, 0.0001% Triton | Potency, µM (doses to about 57.1 µM), inactives show at the top dose activity change, negative = inhibition, most hits filed as inhibitors | 330,000 tested, 0.52% active | AID 485341, 2010;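 also: plate controls were no compound for no effect and no enzyme for full effect; nearly all actives have a fitted effect of over 20% in size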
# Target sequence (P00811 whole entry, looked up): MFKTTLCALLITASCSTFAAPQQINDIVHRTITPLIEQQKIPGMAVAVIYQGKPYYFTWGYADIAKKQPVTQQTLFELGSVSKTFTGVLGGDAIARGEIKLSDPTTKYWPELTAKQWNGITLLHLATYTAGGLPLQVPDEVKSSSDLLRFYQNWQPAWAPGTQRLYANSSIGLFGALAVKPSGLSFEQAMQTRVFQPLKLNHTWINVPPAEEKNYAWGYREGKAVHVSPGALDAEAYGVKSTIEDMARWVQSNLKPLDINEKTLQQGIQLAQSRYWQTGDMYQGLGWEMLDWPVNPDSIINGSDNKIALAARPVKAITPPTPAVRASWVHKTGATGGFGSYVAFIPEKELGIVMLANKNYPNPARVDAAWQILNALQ
#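 AmpC (5.3 nM in the dispensed reagent) in 20 mM phosphate pH 7.0 with 0.01% (detergent screen) or 0.0001% Triton X-100 was preincubated with compounds for 15 min at room temperature. Nitrocefin was then added from an 800 uM solution, and hydrolysis was followed at 480 nm.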
# AMA1 RON2 block: qHTS for Inhibitors of AMA1-RON; Towards Development of Antimalarial Drug Lead: Primary Screen; Potency, µM (series often up to 58.2 µM), for the others: at the top dose activity change, negative = inhibition, most hits filed as inhibitors; 360,000 tested, 0.2% active; AlphaScreen AMA1-biotinylated RON2 peptide binding; Plasmodium falciparum AMA1 (3D7) - RON2 peptide interaction; AID 720542, 2013;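 also: 0% = vehicle wells and -100% = peptide control; nearly all actives have a fitted effect of over 45% in size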
#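 AMA1 (3D7) with his tag at 25 nM final met compounds first, then biotinylated RON2 peptide at 25 nM; detection used donor plus acceptor beads, 10 µg/mL apiece, read by AlphaScreen after 30 min at room temperature.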
# RE007 growth inh: qHTS Assay for Inhibitors of the HIV-1 protein Vpr | S. pombe RE007 Vpr strain, BacTiter-Glo ATP luminescence, 24 h | 360,000 tested, 0.21% active | Potency, µM (highest dose often 92.2 µM), for inactives: top-dose activity change, negative = less growth, most hits filed as inhibitors; active = well fitted falling curve with a large enough effect; inconclusive = small, poorly fitted or top-dose-only effect; inactive = no such curve, though single readings can be large or run the other way; also: nearly all actives have a fitted effect of over 50% in size
#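 Fission yeast RE007 carrying one integrated HIV-1 vpr copy, seeded at OD 0.01 in PMG+AL medium with 23 nL pinned compound. Grown 24 h at 30 degrees; viability read by BacTiter-Glo luminescence after 5 min.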
# Sm TGR block: qHTS Assay for the Inhibitors of Schistosoma Mansoni Peroxiredoxins; AID 485364, 2010; purified TGR, DTNB reduction, TNB absorbance 405 nm; Schistosoma mansoni thioredoxin glutathione reductase (TGR), Q962Y6; Potency, µM (top dose mostly 114 µM), without a hit: top-dose activity change, negative = inhibition, usual class: inhibitors; 360,000 tested, 3% active; also: nearly all actives have a fitted effect of over 60% in size
#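 Kinetic colorimetric format: TGR-catalysed, NADPH-driven DTNB reduction monitored via TNB absorbance. Enzyme dispensed at 20 nM; compound exposure 15 min at room temperature before reaction start.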
# AmpC detergent: qHTS Inhibitors of AmpC Beta-Lactamase (assay with detergent); P00811; AmpC hydrolysis of nitrocefin, absorbance 480 nm, 0.01% Triton; Potency, µM (highest dose often 114 µM), for the others: at the top dose activity change, negative = inhibition, usual class: inhibitors; 370,000 tested, 0.041% active; AID 485294, 2010;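 also: 0% = no-compound wells and -100% = no-enzyme wells; nearly all actives have a fitted effect of over 25% in size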
#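 20 mM phosphate pH 7.0 + 0.01% (detergent screen) or 0.0001% Triton X-100; 5.3 nM AmpC reagent; cpd preinc 15 min RT; nitrocefin (800 uM stock) to start; A480 q20 s × 4 min; Activity was normalised to no-enzyme and no-compound control wells.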
# The depositor's hits bear a star; ? = inconclusive; · = not tested or not shown; [ ] = remark or other dose. Most compounds without a hit are left out; they make up all but 3.2% or so of the library. Unless noted, calls follow the shape of the dose curve; as a rule, active = well fitted curve in the direction sought with a large enough effect; inconclusive = small, poorly fitted or top-dose-only effect, or another doubt; inactive = no such curve, though single readings can be large; an effect the other way counts as inactive or inconclusive. Unless noted, % is scaled to controls: 0 for no effect and ±100 for the full control effect; potency is read from the fitted curve at half-maximal effect.
SMILES,AmpC inh no detg,AMA1 RON2 block,RE007 growth inh,Sm TGR block,AmpC detergent
Cc1ccc(NC2=NC(c3ccccc3)n3c(nc(C)cc3=O)N2)c(C)c1 (stereo unspecified),-15.8%,-2.0%,3.8%,25.1µM*,-9.3%
Fc1ccccc1C1CC(c2ccco2)=Nc2ccccc2S1 (stereo unspecified),-23.0%,-6.8%,25.1µM*,8.91µM*,11.2%
COc1cc2c(cc1OC)[C@@H](Cc1ccc(OCCC#N)cc1)N(C)CC2,-2.6%,17.5%,33.9%,50.1µM*,-1.6%
CCN(CC)C(=O)COC(=O)c1cc(-c2ccc(OC)cc2)nc2ccccc12,158.5%,38.4%,-2.3%,-7.1%,5.9%
O=C(NCCc1ccc(Cl)cc1)C(=O)NCC(c1cccs1)S(=O)(=O)c1cccs1 (stereo unspecified),·,·,·,25.1µM*,3.7%
O=C(O)c1ccccc1-c1ccc(C=C2C(=O)N(c3ccccc3)C(=S)N(c3ccccc3)C2=O)o1,-54.4%,-14.7%,2.2%,8.91µM*,?
CC(=O)N[C@@H](Cc1c[nH]c2ccccc12)C(=O)OCC(=O)Nc1ccc(Cl)c(S(=O)(=O)N(C)C)c1,49.8%,-0.3%,9.9%,26.4%,7.8%
Cc1cccc(N2C(=O)CC(Sc3ccccc3C(=O)O)C2=O)c1 (stereo unspecified),-30.7%,0.2%,5.62µM*,14.1µM*,-4.6%
CC(NC(=O)C1CCN(S(=O)(=O)c2ccc(F)cc2)CC1)c1ccccc1 (stereo unspecified),·,·,·,-6.6%,-0.9%
CN(C)S(=O)(=O)c1cccc(NC(=S)Nc2cc(Cl)cc(Cl)c2)c1,-49.8%,15.5%,0.7%,?,?
CCc1ccc(-n2nc(C)c3c(C)cc(=O)n(CC(=O)N(CC)Cc4ccccc4)c32)cc1,·,·,·,10.9%,22.7%
O=C(CNC(=O)c1ccccc1F)OCc1nc2ccccc2s1,-47.0%,4.1%,-12.4%,2.3%,-11.9%
O=C(NCCc1ccc(F)cc1)C(=O)NCC(c1ccco1)S(=O)(=O)c1cccs1 (stereo unspecified),·,·,·,?,-1.7%
Cc1ccc2nc(N3CCN(c4ccccc4)CC3)c(C=O)c(=O)n2c1,-10.9%,-15.9%,15.2%,44.7µM*,-2.3%
COc1ccc(-c2[nH]c(-c3ccc(F)cc3)nc2SCC(=O)Nc2ccc(OC)c(OC)c2)cc1,·,·,·,5.9%,8.8%
Oc1ccccc1N=Cc1c(O)ccc2ccccc12,-45.6%,-6.9%,-29.8%,28.2µM*,-7.9%
O=C(Nc1ccc2c(c1)nc1n2CCN(Cc2ccccc2)C1)NC1CCCCC1,-16.1%,-6.1%,-13.0%,?,0.3%
Oc1ccc2ccccc2c1C=Nc1ccccc1Br,-27.2%,-1.7%,-3.0%,-23.4%,-6.2%
Cc1cc(C)cc(N2C(=O)CC(Sc3ccccc3C(=O)O)C2=O)c1 (stereo unspecified),-33.5%,14.1%,11.2µM*,1.26µM*,-2.2%
COC(=O)c1cccc(N/C=C(\[N+](=O)[O-])S(=O)(=O)c2ccccc2)c1,-17.5%,-1.5%,1.0%,?,-9.2%
CCCCc1c(C)c(C#N)c2nc3ccccc3n2c1Cl,-10.5%,·,·,3.55µM*,1.5%
COCCN1CCn2c(nc3cc(NC(=O)NC4CCCCC4)ccc32)C1,21.8%,5.6%,0.5%,8.91µM*,8.5%
CN(C)CCCN(C(=O)CCc1ccccc1)c1nc2c(F)cccc2s1,119.7%,-27.9%,4.8%,4.2%,3.4%
CCN1CCN(c2cc(N3CCN(C(=O)c4ccco4)CC3)c3c4c(onc24)-c2ccccc2C3=O)CC1,147.0%,22.4µM*,-19.3%,7.08µM*,-13.1%
Cc1ccccc1CS(=O)(=O)Cc1ccc(C(=O)NCc2ccco2)o1,-13.6%,7.6%,-17.1%,56.2µM*,2.9%
SMILES,AmpC inh no detg,AMA1 RON2 block,RE007 growth inh,Sm TGR block,AmpC detergent
Cc1nc2ncnn2c(C)c1CCC(=O)N1CCN(c2ccccc2)CC1,·,·,·,0.3%,1.9%
Cc1cc(-c2ccco2)n2c(nc3ccccc32)c1C#N,-24.6%,14.1%,22.0%,50.1µM*,3.0%
COc1ccc(C(=O)NNC2=CC(=O)CC(C)(C)C2)cc1,-38.6%,12.8%,3.1%,?,-0.2%
Cc1ccc(S(=O)(=O)N(C)c2ccc(OCC(=O)Nc3nc(-c4ccccc4)cs3)cc2)cc1,2µM*,8.7%,0.8%,-8.2%,-8.5%
CCC1c2ccc(C)n2CCN1C(=O)Nc1ccccc1OC (stereo unspecified),19.2%,10.1%,-13.1%,25.1µM*,-5.1%
Cc1ccc(/C=C2/C(=O)N(c3ccccc3)C(=S)N2C)o1,-57.9%,-1.4%,?,22.4µM*,-1.7%
O=C(O)c1ccccc1SC1CC(=O)N(c2ccc3c(c2)OCO3)C1=O (stereo unspecified),-26.9%,8.7%,22.4µM*,2.24µM*,-3.8%
COC(=O)c1cc(C)nc2c1c(=O)nc(SCc1cccc(C)c1)n2C1CC1,·,·,·,5.4%,9.3%
O=S(=O)(Cc1noc(-c2ccc(Cl)cc2)n1)Cc1ccco1,37.5%,4.7%,-8.2%,50.1µM*,3.3%
CCCCn1nnnc1SCC(=O)NCc1ccco1,·,-4.2%,·,39.8µM*,1.8%
Cc1c(C#N)c(NC(=O)CCl)n(Cc2cccs2)c1C,-17.9%,-5.2%,4.3%,3.98µM*,-14.4%
COc1ccc(CC2c3cc(OC)c(OC)cc3CCN2C)cc1OC (stereo unspecified),-4.0%,-9.1%,4.6%,0.8%,?
Oc1cccc(C=NCc2ccccc2)c1O,-31.5%,-14.6%,-13.9%,50.1µM*,-13.1%
CCOC(=O)c1ccc(NC(=O)CN2CCN(CCN=CC3=C(O)CC(C)(C)CC3=O)CC2)cc1,-6.7%,-0.7%,51.9%,?,?
Cc1ccc(N2C(=O)CC(Sc3ccccc3C(=O)O)C2=O)c([N+](=O)[O-])c1 (stereo unspecified),-23.4%,-6.2%,?,·,?
COc1cccc2c1nc(C)c1cc(C)oc12,-2.4%,0.0%,-29.9%,3.9%,?
O=C(O)CCCc1ccc(N(CCCl)CCCl)cc1,-17.9%,6.5%,-7.7%[18.4 µM],50.1µM*,-5.3%
COc1ccc(C2CC(=O)N3CN(C4CCCCC4)CSC3=C2C#N)cc1 (stereo unspecified),·,·,·,7.94µM*,4.1%
COc1ccc(C)c2sc(NC(=O)CCS(=O)(=O)c3ccccc3)nc12,27.6%,-12.1%,9.0%,5.01µM*,3.7%
O=C(NCc1ccc(Cl)cc1)C(=O)NCC(c1cccs1)S(=O)(=O)c1ccc(Cl)cc1 (stereo unspecified),·,·,·,?,-1.7%
CCOc1ccc(-c2cc(NC(=O)c3ccccc3)c(C(=O)OC)s2)cc1,·,·,·,-2.1%,24.4%
Cc1cccc(N2C(=O)NC(=O)/C(=C/c3cc4c(cc3[N+](=O)[O-])OCO4)C2=O)c1,-45.0%,-14.8%,-0.2%,2.24µM*,?

# Screening results deposited in PubChem by National Center for Advancing Translational Sciences (NCATS).
